SMILES strings stand for the structures. The panel holds about 83,000 compounds, 20% with a hit somewhere; the sample as a whole holds those more often.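 Negative percent growth values reflect cell death: -40 means 40% of the cells present at the start died, and -100 means all died.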 Values without a mark were called inactive. Active and inactive are the calls of the source. Rule for the calls: active = growth percent below 10; inactive = the rest.

The test relates to SF-539 CNS. Briefly: NCI-60 one-dose screen, 48 h (100 = growth as untreated, 0 = no growth, -100 = all killed). As to conditions: 10 µM unless noted.
Turning to `Cc1ccc(Cl)cc1NC(=O)c1cc2ccccc2cc1O`, the growth is -0.708% (active).

Consider `COc1ccc(NC(=O)CSc2nc(C)c(C(C)=O)n2-c2ccc([N+](=O)[O-])cc2)cc1`, for which the growth is 102%.

As for `O=C(NC(Cc1nnc2n(Cc3ccccc3)c(=O)c3c4c(sc3n12)CCCC4)c1ccc(Cl)cc1)c1ccccc1` (stereo not drawn), the growth is 80.2%.

In the case of `COc1cc(C2CC(=O)Nc3c2c(C)nn3-c2nc3ccccc3[nH]2)c(OC)c(OC)c1OC` (stereo not drawn), the growth was 63.7%.

`Cn1c(-c2c(N)n(Cc3ccc(C(F)(F)F)cc3)c3nc(C#N)c(C#N)nc23)nc2ccccc21`: the growth was 8.23% (active).

On to `N#Cc1c(-c2ccccc2)cc(-c2ccc(Nc3nc(Nc4ccc(F)cc4)nc(Nc4ccc(F)cc4)n3)cc2)nc1N`, for which the growth was 94.5%.

Take `Cc1c(O)cc(-c2cnc(N/N=C\c3ccc(Cl)cc3)s2)c(O)c1C`: the growth is 78.8%.

As to `COc1ccc2c(c1)O/C(=C\c1cccc(OCC(=O)Nc3nc4ccccc4s3)c1)C2=O`, the growth is 97.6%.

Take `Cn1c2c(c3ccc(Cl)c(Cl)c31)C(C#N)C1(CCNCC1)NC2=O` (stereo not drawn): the growth was 56.8%.

For the compound `COc1ccc(C2=NN(C(=O)c3cc(OC)c(OC)c(OC)c3)C(c3ccc(Cl)cc3)C2)cc1OC` (stereo not drawn), the growth is -3.19% (active).

Turning to `CCN(CC)CCN1CC(O)=C(c2nc(-c3ccc(Cl)cc3)cs2)C1=N`, the growth was -69.8% (active).

With `C=C(C)[C@@H]1CC=C2c3sc(-c4ccc(C)cc4)nc3C[C@@H](C)[C@]2(C)C1`, the growth was 102%.

On to `COC(=O)c1c2c(c[n+]([O-])c1C)C(=O)C=CC2=O`, for which the growth is 83.5%.

Turning to `COc1ccc(NC(=O)CSc2nnc(-c3cc(-c4ccccc4)nc4ccccc34)n2-c2ccccc2)cc1`, the growth is 100%.

As to `COc1cc(C2CC(=O)Nc3c2c(C)nn3-c2nc3ccccc3[nH]2)cc2c1OCC(=O)N2` (stereo not drawn), the growth was 50.6%.

`Cc1cc(Cl)nc(NCc2cc(Nc3ccnc4cc(Cl)ccc34)ccc2F)n1`: the growth is 70.5%.

For the compound `COc1ccc2c(c1)[nH]c(=O)c1c3cccnc3cn21`, the growth is 8.85% (active).

Turning to `Cc1ccc(Cc2cnc(NC(=O)c3ccc4noc(-c5ccccc5)c4c3)s2)cc1`, the growth is 94.7%.

`CC1=CN2C(=O)C3C4=C(CCCC4)SC3N=C2CN1c1c(C)cccc1C` (stereo not drawn): the growth is 96.7%.

`Cc1ccc2[nH]c(=O)c3c(c2c1)OC(N)=C(C#N)C31c2cc(Br)ccc2-c2ccc(Br)cc21`: the growth was 85.5%.

On to `CS(=O)(=O)c1ccc(Nc2nc(N[C@H]3CCCC[C@H]3N)nc3cc[nH]c(=O)c23)cc1`, for which the growth was -11.8% (active).

With `O=C(NCCCNc1cc(-c2cn(-c3ccccc3)nc2-c2cccc(O)c2)ccn1)c1cccc(O)c1`, the growth was 69.5%.

As for `COc1ccc(C(=O)COc2ccc(/C=C3\Oc4ccccc4C3=O)cc2)cc1`, the growth was 94.7%.

Regarding `Cc1ccc(C2SCC(=O)N2Cc2ccccc2)cc1` (stereo not drawn), the growth was 109%.

For `Cc1cccc(Cc2cnc(NC(=O)/C=C/c3ccco3)s2)c1`, the growth is -19.9% (active).

As for `CN(C)CCNc1nc2ccccc2c2c1c1c(n2Cc2ccccc2)-c2ccccc2C1=O`, the growth was -91.3% (active).

Take `Cc1occc1-c1n[nH]c(=S)n1N1C(=O)CSC1=S`: the growth was 98.5%.

Turning to `Cc1cccc(NC(=O)CSc2nc3ccccc3[nH]2)c1`, the growth is 98.1%.

For `Cc1ccccc1NC(=O)N/C(N)=N/c1nc(C)c(C)s1`, the growth was -26% (active).

Consider `NNC(=O)c1nc(N)n(-c2ccc(S(N)(=O)=O)cc2)n1`, for which the growth is 89.2%.

`COc1cc(CCC[P+](c2ccccc2)(c2ccccc2)c2ccccc2)cc2c1OCO2`: the growth is 43%.

Regarding `O=C1/C(=C2/C=Nc3ccccc32)N(O)c2ccccc21`, the growth is 104%.

On to `COc1ccccc1N1C(=O)/C(=C/C2=Cc3ccccc3OC2)SC1=S`, for which the growth is 103%.

Consider `C=CCn1c(C)nc2cc(Nc3nc(Cl)nc4ccccc34)ccc21`, for which the growth was 97.4%.

In the case of `COc1cc(/C=C/C(=O)c2c(C)nc3ccccc3c2C)ccc1OCCCN1CCN(C(=O)c2ccco2)CC1`, the growth was 93.3%.

Take `Cn1cc(-c2csc(-c3ccccc3)n2)c2cccnc21`: the growth is -71% [100 µM] (active).

As to `N=C(N)c1ccc(-c2ccc(-c3cncc4ccccc34)s2)s1`, the growth was -77.6% (active).

On to `CC(C)CC(NC(=O)CN(Cc1ccccc1)S(C)(=O)=O)C(=O)O` (stereo not drawn), for which the growth was 90.9%.

Source of the values: PubChem BioAssay (NCI).
